In PubChem BioAssay AID2314 (National Center for Advancing Translational Sciences (NCATS), 2010):
Among all 300,000 compounds or so, about 37,000 (12%) were called active. What follows is part of a selection rich in actives, with near analogues and random picks from the rest. Values without a mark were called inactive. Rule as the data show it: active = max response mostly above about 13% (no sharp cut-off); inactive = mostly below about 14%.

Experiment: Cycloheximide Counterscreen for Small Molecule Inhibitors of Shiga Toxin; also: read at 38.3 µM for the half of the compounds with a filed dose; 0% is about no effect
Details: cell reporter, cycloheximide protein synthesis inhibition counterscreen; active compounds read high

| Structure (SMILES) | max response |
| --- | --- |
| CCCC(=O)N(CCN1CCOCC1)c1nc2ccc(OCC)cc2s1 | 16.6% |
| COc1ccc(OCC(=O)N2CCOCC2)cc1 | 9.77% |
| COc1ccc([N+](=O)[O-])cc1N(CC(O)Cn1nnc2ccccc21)S(=O)(=O)c1ccc(C)cc1 (centres undefined) | 10.2% |
| Cc1ccc(-c2cn(S(=O)(=O)c3cccc([N+](=O)[O-])c3)nc2N)cc1 | -2.07% |
| CCCCn1c(=S)[nH]c2cc(S(=O)(=O)N3CCCCC3)ccc21 | -3.25% |
| Cc1ccc(-c2nnc(SCC(=O)N/N=C/c3cccs3)n2-c2ccc(C)cc2)cc1 | -2.1% |
| COCCn1cnc2c1c(=O)n(CC(=O)NN)c(=O)n2Cc1ccccc1 | -14.6% |
| COc1cc(C(C)=O)ccc1OC(=O)CN1C(=O)c2ccccc2C1=O | -2.6% |
| Cn1c(=O)c2sccc2n(Cc2ccc(Br)cc2)c1=O | -2.03% |
| COc1ccccc1CNC(=O)c1cc(=O)c2ccccc2o1 | 28.7% |
| O=c1cc(CCl)nc2scc(-c3ccccc3)n12 | 3.02% |
| C=CCNC(=S)N/N=C/c1ccc(C)s1 | 31.5% (active) |
| Cn1nccc1/C=N\NC(=O)c1ccc(Cl)cc1 | 14.7% (active) |
| Cc1cccc(N(C)C(=O)CN2C(=O)COc3ccc(S(=O)(=O)N4CCCCCC4)cc32)c1 | -2.56% |
| CC(=O)c1c(C)n(-c2ccc(C)cc2)c2ccc(O)cc12 | -2.22% |
| Cn1c(=O)c(Sc2ccc(Cl)cc2)c(O)c2ccccc21 | -5.19% |
| CCOC(=O)c1nc(-c2ccc3c(c2)OCO3)[nH]c1C | 29% (active) |
| COC(=O)c1cc(OC)c(OC)cc1NC(=O)CSc1ccc(C)cc1 | -2.51% |
| O=C(Nc1ccc2oc(-c3ccccc3F)nc2c1)c1ccco1 | 47.3% (active) |
| Cc1ccc(CNCc2ccc3c(c2)OCO3)c(C)c1 | 0.612% |

| Structure (SMILES) | max response |
| --- | --- |
| CN(Cc1ccccc1)C(=O)COc1ccccc1 | 41.1% (active) |
| COC(=O)c1nc(NC(=O)c2ccc(C(C)(C)C)cc2)n[nH]1 | 4.76% |
| O=C(/C=C/c1ccc([N+](=O)[O-])cc1)NCCSCc1ccco1 | 9.78% |
| COc1ccc(-c2cn3ccc(C)cc3n2)cc1 | -1.85% |
| COc1cc(CC(=O)N2CCC(n3nccc3NC(=O)C3CC3)CC2)cc(OC)c1OC | -1.39% |
| CN(C)CCCNC(=O)/C=C/c1ccc(OCc2c(F)cccc2Cl)cc1 | -2.24% |
| CCN(CC)C(=O)C(=O)c1cn(CC(=O)NCc2ccc3c(c2)OCO3)c2ccccc12 | -2.04% |
| COc1ccc(CCc2nc(-c3cccs3)no2)cc1 | 67.2% (active) |
| COc1ccc(-c2cc3ccc(OCc4nn[nH]n4)cc3oc2=O)cc1 | 2.53% |
| Cc1ccc(NC(=O)c2oc(=O)c3ccccc3c2-c2ccccc2)c(C)c1 | -5.99% |
| CC1CC(C)CN(CCCNC(=O)c2csc3c2CCCCC3)C1 (centres undefined) | 13.5% |
| O=S(=O)(Nc1ccccn1)c1cccc(S(=O)(=O)c2ccc(Cl)cc2)c1 | 1.04% |
| CCOC(=O)/C=c1\s/c(=C\c2ccc(C#N)cc2)c(=O)n1CC(=O)Nc1cccc(C)c1C | -1.86% |
| COC(=O)COc1ccc2c(c1C)O/C(=C\c1ccco1)C2=O | 8.5% |
| N#Cc1ccc(CSc2nnc(-c3ccccn3)n2-c2ccc(Cl)cc2)cc1 | -3.26% |
| COC(=O)c1ccc(CNC(=O)C2CCC(=O)N(Cc3ccccn3)C2)cc1 (centres undefined) | -0.637% |
| CC1CCN(C2=NC(=O)/C(=C/c3ccc(O)cc3)S2)CC1 | 31.9% (active) |
| CCC1CCCCN1C(=O)Nc1cccc(NC(=O)N2CCCCC2CC)c1 (centres undefined) | 4.95% |
| Cn1c2c(c(=O)n(C)c1=O)C(c1cccc([N+](=O)[O-])c1)Nc1ccccc1O2 (centres undefined) | -1.06% |
| COc1ccc(CCNc2nc3ccc(C)cc3n3cnnc23)cc1OC | -4.65% |

| Structure (SMILES) | max response |
| --- | --- |
| COc1ccc(C2=Nn3c(nnc3-c3ccccc3O)SC2)cc1 | 38.9% (active) |
| Cc1cc(=O)oc2c1ccc1ccccc12 | 0.801% |
| Cc1ccc(-c2cc(C(=O)N3CCc4ccccc4C3)no2)cc1 | 10.4% |
| O=S(=O)(NCCc1ccncc1)c1ccccc1 | -2.7% |
| Cc1ccc(CCCOC(=O)C[N+]2(C)CCCC2)cc1 | -2.71% |
| Cc1ccc(-n2c(C)nnc2SCC(=O)NC2CC2)cc1 | 1.87% |
| Cc1cccc(N=C2NN=C(c3c[nH]c4ccccc34)CS2)c1 | 25.2% (active) |
| NC(=O)C1CCN(C(=O)COc2cccc3cccnc23)CC1 | -4.62% |
| COc1ccc(CN2C(=O)C(C)S/C2=N/N=C/c2ccco2)cc1 (centres undefined) | 31.9% (active) |
| O=C(NNc1ccccc1Cl)C(O)(c1cccc(C(F)(F)F)c1)c1cccc(C(F)(F)F)c1 | -4.75% |
| O=C(Nc1ccccc1Cl)c1ccc2nsnc2c1 | 30.7% (active) |
| C=CCN(CC=C)C(=O)Nc1ccc(OCC)cc1 | 12.5% |
| Fc1ccc2nc(N3CCCCC3)sc2c1 | 29.6% (active) |
| CCN(C(=O)CN1C(=O)/C(=C/c2ccc(F)cc2)SC1=S)C1CCS(=O)(=O)C1 (centres undefined) | -13.6% |
| COCCCNC(=O)Cn1cc(C(=O)C2CC2)c2ccccc21 | -2.09% |
| COc1ccccc1NC(=O)/C=C/C(=O)O | -1.17% |
| CC1CCN(CC(O)COc2ccc(C(=O)c3ccccc3)cc2)CC1 (centres undefined) | -1.82% |
| C=CCSc1nc(N)cc(=O)[nH]1 | 13.9% |
| OC(c1ccccc1)C(CN1CCOCC1)c1ccccc1 (centres undefined) | 6.46% |
